Test results published in PubChem BioAssay AID1578 (Sanford-Burnham Center for Chemical Genomics, 2009).
About 3,000 (1%) of roughly 290,000 compounds were called active. Rule as the data show it: active = inhibition mostly above about 36% (no sharp cut-off); inactive = mostly below about 34%. Only a selection was taken, and actives are over-represented in it overall.

Assay: inhibition of NOD1-driven NF-kB reporter – cell-based, luminescence, uHTS, primary screen (AID 1578);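 also: HEK-293T reporter cells stimulated with the NOD1 agonist gamma-tri-DAP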
Details: NOD1-driven NF-kB luciferase reporter cells, at 4 µM, stronger effect = higher value
With `CCOC(=O)N1C/C(=C\c2ccccc2)C(=O)/C(=C/c2ccccc2)C1` the inhibition was 41.1% (active). For `CCn1c(=O)c([N+](=O)[O-])c(Cl)c2ccccc21`, the inhibition was 61.2% (active). In the case of `CCN(CC)S(=O)(=O)N1CCC(C(=O)NCc2ccco2)CC1`, the inhibition is reported as 22% (inactive). With `c1ccc(CNc2ncnc3ccccc23)cc1` the inhibition was -16.1% (inactive). For `O=C(Oc1ccc2ccc(=O)oc2c1)c1ccc([N+](=O)[O-])cc1`, the inhibition was -9.4% (inactive). In the case of `FC(F)(F)c1cc(-c2ccccc2)nc(N2CCCCCC2)n1`, the inhibition is reported as 37.9% (active). In the case of `Cc1nc2ccc(C(=O)NCc3ccc4c(c3)OCO4)cc2s1`, the inhibition is reported as 11.9% (inactive). With `COc1cc(/C=N/NS(=O)(=O)c2ccc(C)cc2)ccc1OCc1ccc(C(=O)O)cc1` the inhibition was 18.4% (inactive). With `Cc1cc(/C=C2/C(=O)NN(c3ccccc3)C2=O)c(C)n1-c1cccc(O)c1` the inhibition was -15.4% (inactive). In the case of `COc1ccc(NC2CCCN(C(=O)CCCN3CCCCC3=O)C2)cc1` (stereo not drawn), the inhibition is reported as 19.3% (inactive). With `OCC[C@@H]1C[C@H](O)[C@@H](O)[C@]2(Cc3ccccc3CO2)O1` the inhibition was 15% (inactive). With `Cc1ccc(CCNC(=O)CN(C)S(=O)(=O)c2ccc3c(c2)n(C)c(=O)c(=O)n3C)cc1` the inhibition was -2.1% (inactive). In the case of `Cc1cccc(/N=C/c2c(O)ccc3oc4c(c23)CCCC4)n1`, the inhibition is reported as 3.8% (inactive). In the case of `COC(=O)C1(c2ccccc2)NC(c2cccs2)C2C(=O)N(C)C(=O)C21` (stereo not drawn), the inhibition is reported as -15.5% (inactive). In the case of `Cc1c(/C=N/NC(N)=O)c2ccccn2c1C(=O)c1ccc(F)cc1`, the inhibition is reported as 15.7% (inactive). With `CCOC(=O)COc1c(Br)cc(C2NC(=O)NC(C)=C2C(C)=O)cc1OC` (stereo not drawn) the inhibition was -12.4% (inactive). In the case of `CC1CC(NC(=O)Cc2ccc(Br)cc2)CC(C)(C)C1` (stereo not drawn), the inhibition is reported as -9.8% (inactive). For `CC1CCN(C(=O)C(C)Sc2nc(-c3ccccc3)cc(C(F)(F)F)n2)CC1` (stereo not drawn), the inhibition was 15.1% (inactive). For `O=C1C(=O)N(CCCN2CCOCC2)C(c2ccc([N+](=O)[O-])cc2)/C1=C(/O)c1ccc2c(c1)OCO2` (stereo not drawn), the inhibition was -24.9% (inactive). With `C=CCC(=O)NC1CCCc2c1cnn2-c1cc(F)cc(F)c1` (stereo not drawn) the inhibition was 6.1% (inactive). For `COc1ccc2cc(S(=O)(=O)N3CCOCC3)ccc2c1`, the inhibition was -5.6% (inactive). In the case of `O=S(=O)(NCc1ccco1)c1ccc(Cl)nc1`, the inhibition is reported as -15.7% (inactive). For `Cc1cccc(NCc2ccc(O)c3ncccc23)c1`, the inhibition was -29% (inactive). With `CCOC(=O)C(=O)N1CCN(c2nc(-c3ccc(Cl)cc3)cs2)CC1` the inhibition was -19.1% (inactive). For `C=CCN1C(=O)S/C(=C/c2ccc(Sc3nc4ccccc4[nH]3)o2)C1=O`, the inhibition was 71.4% (active). In the case of `Cc1cccc(-n2ncc3c2CCCC3NC(=O)C2CCOCC2)c1C` (stereo not drawn), the inhibition is reported as 9.8% (inactive). With `CCc1nccn1S(=O)(=O)c1cc(OC)c(Cl)cc1OC` the inhibition was -4.5% (inactive). In the case of `Cc1cc(NC(=O)CN(C)CCOc2ccccc2)ccc1Br`, the inhibition is reported as 7.6% (inactive). For `COc1ccc(C(=O)c2coc3ccc(O)c(CN4CCCCC4)c23)cc1`, the inhibition was 9.4% (inactive). For `Cc1ccc(NC(=O)c2cncc(Br)c2)c(O)c1`, the inhibition was 66% (active). In the case of `O=C(C#Cc1ccccc1)c1ccc([N+](=O)[O-])cc1`, the inhibition is reported as 38.4% (inactive). For `CC(C)(C)c1ccc(C(=O)n2cnc3ccccc32)cc1`, the inhibition was -13.4% (inactive). For `COC(=O)c1ccc(Sc2nnnn2-c2ccccc2)c([N+](=O)[O-])c1`, the inhibition was 48.6% (inactive). With `Nc1nnnn1/N=C/C(Br)=C/c1ccccc1` the inhibition was 95.9% (active). With `CCOc1cc(Cl)c(NC(=O)CC)cc1OCC` the inhibition was -18.6% (inactive). With `Cc1cc(C)c(NC(=O)c2ccc3c(c2)C(=O)N(Cc2cccnc2)C3=O)c(C)c1` the inhibition was -0.6% (inactive). For `Cc1cccc(C(=O)Nc2sc3c(c2C(=O)O)CCC3)c1`, the inhibition was -0.7% (inactive). In the case of `CCCCCCC1CC(=O)NC(=O)N1` (stereo not drawn), the inhibition is reported as 45.3% (active). In the case of `C=C(CO)C1Cc2cc(C(C)=O)ccc2O1` (stereo not drawn), the inhibition is reported as -3.8% (inactive). With `CCOC(=O)c1[nH]ncc1CN1CCN(Cc2ccccc2)C(CCO)C1` (stereo not drawn) the inhibition was -20.2% (inactive). In the case of `COc1ccccc1C(=O)Nc1ccccc1C(=O)NCc1ccco1`, the inhibition is reported as 25.7% (inactive). For `Cc1cc(CNC(=O)c2cccc([N+](=O)[O-])c2C)c2ccccc2n1`, the inhibition was 2.7% (inactive). For `Cc1ccccc1Oc1ncnc(N)c1[N+](=O)[O-]`, the inhibition was 4.6% (inactive). In the case of `O=C(N/N=C/c1ccc2c(c1)OCO2)c1ccc2c(c1)OCO2`, the inhibition is reported as -42.6% (inactive). With `CCN(CC)C(=O)CSc1nnc([C@H](Cc2c[nH]c3ccccc23)NC(=O)OC(C)(C)C)o1` the inhibition was -14.8% (inactive). For `CCCn1nc([N+](=O)[O-])c(C(C#N)c2nc3ccccc3s2)c(Cl)c1=O` (stereo not drawn), the inhibition was 63.6% (inactive). For `Cn1nc([N+](=O)[O-])c(C(C#N)c2nc3ccccc3n2C)c(Cl)c1=O` (stereo not drawn), the inhibition was 23.7% (inactive). With `CCc1cc(/C(Cc2ccccn2)=N\Nc2ccccc2)c(O)cc1O` the inhibition was -20.2% (inactive).
